Reference: PubChem BioAssay
Records with an inconclusive call do not appear. The source made the active and inactive calls.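 The calls were made as follows, unless noted: active = differentiation response of at least 50%, scaled between solvent and reference control, from cells with both markers; inactive = the rest.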

What was measured:
[1] = yeast TOR pathway RPL19A-GFP modulators, primary screen, cell-based, S. cerevisiae, multiplex flow cytometry (AID 1862; in the data active = percent of DMSO control GFP below about 86%;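 also: lower values mimic rapamycin by blocking the RPL19A rise seen in DMSO cells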); details: S. cerevisiae RPL19A-GFP strain, flow cytometry fluorescence, 3 h; at 10 µM; stronger effect = lower value
[2] = modulators of MEP2-GFP levels in yeast, primary screen, S. cerevisiae, multiplex flow cytometry (AID 1867;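 active = GFP response, as percent of the DMSO control, above the screen-wide mean plus 3 SD, about 139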;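 also: median GFP channel fluorescence of barcode-gated MEP2-GFP cells measured by flow cytometry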); details: S. cerevisiae MEP2-GFP strain, 3 h, at 10 µM, stronger effect = higher value, 100% means same as DMSO wells
[3] = modulators of CIT2-GFP expression in yeast, primary screen, S. cerevisiae, GFP fusion, multiplex flow cytometry (AID 1870;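 active = percent response above a set limit, the screen-wide mean plus 3 SD, cut at about 130% in these data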;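 also: barcoded CIT2-GFP strain pooled with four other GFP strains with rapamycin as positive control; median GFP fluorescence per well over plate mean of DMSO wells so 100% = DMSO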); details: 3 h, at 10 µM, stronger effect = higher value
[4] = modulators of LAP4-GFP expression in yeast, primary screen, S. cerevisiae, multiplex flow cytometry (AID 1873;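 active = GFP signal, as percent of the solvent control, above the screen mean plus 3 SD, about 149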); details: 3 h, at 10 µM, stronger effect = higher value
[5] = inhibitors of CD8+ T cell-vesicle binding, pilot screen, LFA-1/ICAM-1 modulator project, MLPCN validation set, flow cytometry (AID 2523;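 active = response below a set limit, under 55% cells CD8-positive and vesicle-bound, and CD8 cells' 90th-percentile brightness under 279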;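 as to vesicle binding response: mean PE anti-B7-1 fluorescence of CD8+ cells relative to row control; 100% = QL9-loaded vesicles with DMSO vehicle in the same plate row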); details: 2C mouse CD8+ T cells, at 7 µM, stronger effect = lower value; double positive events: measured here: CD8+/vesicle+ event percentage
[6] = molecular target: Integrin beta-1 (Homo sapiens) + Integrin alpha-4 (Homo sapiens) (UniProt P13612+P05556); experiment: inhibition of HUTS-21 binding to VLA-4, pilot screen, VLA-4 allosteric modulator project, U937 cells, HUTS-21 mAb, flow cytometry, validation set (AID 2674;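 active = inhibition above 50%, about 3 SD of the validation set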;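 also: antibody binding induced by the VLA-4 ligand LDV present at three times its Kd; 0% = LDV ligand with antibody and no compound and 100% = antibody without LDV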); details: HUTS-21 LIBS mAb binding, at 6.7 µM, stronger effect = higher value, binding induced by LDV ligand
Integrin beta-1 (Homo sapiens) + Integrin alpha-4 (Homo sapiens), sequence (P05556 whole entry, looked up): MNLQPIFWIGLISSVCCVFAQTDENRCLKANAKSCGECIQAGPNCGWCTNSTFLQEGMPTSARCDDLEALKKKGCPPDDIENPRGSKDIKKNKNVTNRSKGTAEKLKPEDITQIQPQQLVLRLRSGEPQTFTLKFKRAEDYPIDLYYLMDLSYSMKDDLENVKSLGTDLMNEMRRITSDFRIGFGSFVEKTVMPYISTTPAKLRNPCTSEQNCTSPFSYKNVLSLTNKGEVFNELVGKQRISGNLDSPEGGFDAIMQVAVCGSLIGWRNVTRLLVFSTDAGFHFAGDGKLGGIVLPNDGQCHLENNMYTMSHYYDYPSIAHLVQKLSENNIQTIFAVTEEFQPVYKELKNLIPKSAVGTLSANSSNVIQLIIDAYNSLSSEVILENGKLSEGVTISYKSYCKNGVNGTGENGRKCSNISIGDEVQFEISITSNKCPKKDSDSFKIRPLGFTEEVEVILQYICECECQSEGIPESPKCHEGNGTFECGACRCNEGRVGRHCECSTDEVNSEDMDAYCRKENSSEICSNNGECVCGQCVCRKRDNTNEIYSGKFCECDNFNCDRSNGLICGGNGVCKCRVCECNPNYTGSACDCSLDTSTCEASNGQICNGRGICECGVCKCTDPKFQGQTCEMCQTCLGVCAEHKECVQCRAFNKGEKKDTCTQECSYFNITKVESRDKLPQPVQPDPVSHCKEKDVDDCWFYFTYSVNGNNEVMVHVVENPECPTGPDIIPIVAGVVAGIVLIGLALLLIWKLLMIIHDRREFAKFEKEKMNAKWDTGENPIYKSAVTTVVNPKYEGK
Integrin beta-1 (Homo sapiens) + Integrin alpha-4 (Homo sapiens), sequence (P13612 whole entry, looked up): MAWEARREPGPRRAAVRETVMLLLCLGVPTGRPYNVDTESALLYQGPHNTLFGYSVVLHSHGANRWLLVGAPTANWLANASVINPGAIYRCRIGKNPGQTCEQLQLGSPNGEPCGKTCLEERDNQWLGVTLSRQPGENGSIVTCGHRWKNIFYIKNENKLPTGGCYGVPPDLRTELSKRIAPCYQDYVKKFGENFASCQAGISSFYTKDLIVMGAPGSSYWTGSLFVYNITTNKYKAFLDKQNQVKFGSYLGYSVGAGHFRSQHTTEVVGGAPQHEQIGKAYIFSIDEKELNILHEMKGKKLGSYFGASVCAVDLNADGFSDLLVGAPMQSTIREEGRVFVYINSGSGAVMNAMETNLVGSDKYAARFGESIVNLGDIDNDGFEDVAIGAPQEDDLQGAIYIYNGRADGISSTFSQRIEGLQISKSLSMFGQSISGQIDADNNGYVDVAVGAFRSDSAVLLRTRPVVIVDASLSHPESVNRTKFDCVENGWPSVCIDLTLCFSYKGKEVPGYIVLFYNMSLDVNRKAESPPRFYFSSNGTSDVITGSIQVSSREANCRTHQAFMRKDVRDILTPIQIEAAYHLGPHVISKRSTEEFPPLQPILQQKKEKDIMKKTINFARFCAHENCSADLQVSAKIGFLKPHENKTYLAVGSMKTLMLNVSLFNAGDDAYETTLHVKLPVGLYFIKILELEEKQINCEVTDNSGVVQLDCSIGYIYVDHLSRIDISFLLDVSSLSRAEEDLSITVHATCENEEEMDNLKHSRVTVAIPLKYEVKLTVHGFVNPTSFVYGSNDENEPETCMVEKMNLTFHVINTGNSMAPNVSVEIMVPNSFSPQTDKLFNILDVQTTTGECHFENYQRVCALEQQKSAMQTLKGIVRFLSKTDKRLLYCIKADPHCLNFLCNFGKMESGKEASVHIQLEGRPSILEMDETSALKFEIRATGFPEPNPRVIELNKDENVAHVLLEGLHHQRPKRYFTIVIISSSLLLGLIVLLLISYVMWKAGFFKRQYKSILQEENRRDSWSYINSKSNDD

[7] = superoxide lowering in aged yeast cells, pilot screen, validation compound set (AID 2706;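 active = superoxide response below 65% of plate, a cut near 3 SD across the whole screen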;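 also: yeast exposed to compound for one week at 30 degrees C before staining; 100% = mean of all compound wells on the same plate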); details: S. cerevisiae aging, superoxide DHE fluorescence; at 10 µM, stronger effect = lower value
[8] = molecular target: Beta-adrenergic receptor kinase 1 (Homo sapiens) (UniProt P25098); experiment: GRK2 binders displacing RNA aptamer, biochemical, validation, human GRK2, bead flow cytometry (AID 488806;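 active = aptamer binding inhibition above 30%, about 3 SD of noise from non-fluorescent compounds; inactive = inhibition at or below 30%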); details: bead-bound GRK2, FAM-aptamer displacement, at 10 µM, stronger effect = higher value
Beta-adrenergic receptor kinase 1 (Homo sapiens), sequence (P25098 whole entry, looked up): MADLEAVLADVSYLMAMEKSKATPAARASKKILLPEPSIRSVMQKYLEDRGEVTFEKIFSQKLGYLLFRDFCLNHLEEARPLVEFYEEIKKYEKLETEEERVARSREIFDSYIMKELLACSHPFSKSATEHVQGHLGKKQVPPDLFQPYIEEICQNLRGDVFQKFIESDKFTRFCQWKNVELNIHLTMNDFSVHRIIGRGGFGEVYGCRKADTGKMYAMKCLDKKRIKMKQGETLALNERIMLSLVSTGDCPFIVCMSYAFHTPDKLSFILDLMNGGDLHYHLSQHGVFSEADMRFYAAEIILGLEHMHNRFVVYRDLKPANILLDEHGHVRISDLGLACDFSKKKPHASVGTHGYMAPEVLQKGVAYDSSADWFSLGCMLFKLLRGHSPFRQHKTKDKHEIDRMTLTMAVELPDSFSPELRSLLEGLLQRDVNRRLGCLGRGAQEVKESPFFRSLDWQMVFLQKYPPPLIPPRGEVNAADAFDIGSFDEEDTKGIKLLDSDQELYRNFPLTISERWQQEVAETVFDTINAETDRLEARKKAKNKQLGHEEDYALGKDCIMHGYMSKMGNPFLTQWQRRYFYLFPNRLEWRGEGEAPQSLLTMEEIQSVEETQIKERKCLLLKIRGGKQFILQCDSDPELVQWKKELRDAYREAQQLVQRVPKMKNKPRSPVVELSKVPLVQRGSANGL

[9] = molecular target: Beta-2 adrenergic receptor (Homo sapiens) (UniProt P07550); experiment: beta2AR agonists driving receptor internalization, pilot screen, cell-based, FAP fluorogen, flow cytometry, validation set (AID 504459;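 active = percent response above 42, roughly 3 SD of non-fluorescent test compounds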;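 also: agonist-driven loss of surface beta2AR via internalization measured by FAP dye flow cytometry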); details: Am2.2-beta2AR cells, FAP surface receptor flow cytometry; at 10 µM; stronger effect = higher value
Beta-2 adrenergic receptor (Homo sapiens), sequence (P07550 whole entry, looked up): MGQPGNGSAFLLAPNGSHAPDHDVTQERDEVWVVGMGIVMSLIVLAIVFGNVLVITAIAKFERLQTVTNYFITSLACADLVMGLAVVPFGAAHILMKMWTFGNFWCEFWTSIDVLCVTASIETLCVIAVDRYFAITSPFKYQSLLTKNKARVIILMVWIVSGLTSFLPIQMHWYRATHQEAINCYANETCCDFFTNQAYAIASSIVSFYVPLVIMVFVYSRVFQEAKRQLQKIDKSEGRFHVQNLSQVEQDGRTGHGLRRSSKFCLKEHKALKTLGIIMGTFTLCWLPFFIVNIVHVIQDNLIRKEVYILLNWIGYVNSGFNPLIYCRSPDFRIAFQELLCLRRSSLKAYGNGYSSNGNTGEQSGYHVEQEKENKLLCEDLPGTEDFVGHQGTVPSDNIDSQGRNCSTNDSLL

[10] = molecular target: AP-2 complex subunit beta (Homo sapiens) (UniProt P63010); experiment: inhibitors of arrestin peptide binding to AP2, pilot screen, biochemical, validation set, GST-AP2 beads, flow cytometry (AID 504541;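 active = inhibition above 54%, about 3 SD of non-fluorescent compounds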;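 also: AP2 carries R879A mutation and is captured from E. coli lysate; bead-bound FITC arrestin peptide fluorescence measuring arrestin peptide binding to AP2; 0% = DMSO wells and 100% = excess unlabeled arrestin peptide control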); details: FITC arrestin peptide, at 10 µM, stronger effect = higher value, AP2 beta2 appendage fragment, R879A mutant
AP-2 complex subunit beta (Homo sapiens), sequence (P63010 whole entry, looked up, the tested form may be a part, one chain of several): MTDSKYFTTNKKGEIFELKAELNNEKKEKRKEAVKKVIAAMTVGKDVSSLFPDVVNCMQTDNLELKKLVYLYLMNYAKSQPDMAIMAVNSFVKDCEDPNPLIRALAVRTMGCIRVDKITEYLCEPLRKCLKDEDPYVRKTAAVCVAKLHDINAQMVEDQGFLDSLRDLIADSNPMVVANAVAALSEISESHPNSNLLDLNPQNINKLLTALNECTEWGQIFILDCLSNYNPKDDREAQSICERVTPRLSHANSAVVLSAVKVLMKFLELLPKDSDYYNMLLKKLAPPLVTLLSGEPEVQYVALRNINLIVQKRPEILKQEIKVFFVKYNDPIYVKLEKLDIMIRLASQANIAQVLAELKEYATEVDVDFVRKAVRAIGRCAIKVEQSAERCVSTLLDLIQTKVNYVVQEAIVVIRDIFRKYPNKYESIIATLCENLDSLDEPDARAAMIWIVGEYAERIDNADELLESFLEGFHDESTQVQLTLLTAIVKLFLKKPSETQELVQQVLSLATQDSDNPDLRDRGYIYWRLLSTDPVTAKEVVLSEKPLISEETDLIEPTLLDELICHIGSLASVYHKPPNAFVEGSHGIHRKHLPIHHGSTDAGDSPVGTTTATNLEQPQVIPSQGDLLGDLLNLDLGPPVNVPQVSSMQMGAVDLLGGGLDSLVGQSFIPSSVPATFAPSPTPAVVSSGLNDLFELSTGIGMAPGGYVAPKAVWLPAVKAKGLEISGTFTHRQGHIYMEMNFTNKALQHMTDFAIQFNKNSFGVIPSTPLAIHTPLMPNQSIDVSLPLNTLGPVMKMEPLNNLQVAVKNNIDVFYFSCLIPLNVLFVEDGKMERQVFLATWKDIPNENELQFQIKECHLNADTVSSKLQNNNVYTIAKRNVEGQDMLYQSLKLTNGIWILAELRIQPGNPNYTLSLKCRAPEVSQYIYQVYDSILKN

[11] = yeast V-ATPase proton transport modulators, S. cerevisiae, pHLuorin, HTS validation (AID 504600; in the data active = response above about 15%;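 also: plate controls were DMSO for no effect and reference compound for full effect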); details: S. cerevisiae pHLuorin cytosolic pH, at 10 µM, stronger effect = higher value
[12] = tested on: anti-desmoglein-3 scFv antibody binding to human DSG3; experiment: inhibitors of anti-DSG3 scFv binding to DSG3, pilot screen, biochemical, validation compound set, bead-based, flow cytometry (AID 588368;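 active = binding below the plate cutoff, the plate median minus 3 SD, with a reading above zero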;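 also: signal is the median channel fluorescence of bead-bound GFP antibody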); details: Protein G beads, DSG3-Fc, scFv-GFP binding, at 10 µM, stronger effect = lower value
[13] = inhibitors of fungal efflux pumps CDR1, CDR2, MDR1, pilot screen, validation compound set, multiplex, phenotypic (AID 588506;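 active = efflux inhibition above 0.42, the validation set average plus 4 SD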;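 also: Nile Red retained in cells so higher fluorescence means more efflux inhibition; 0 = negative control wells and 1 = enniatin B 25 µM full block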); details: S. cerevisiae pump-expressing triplex, Nile Red efflux flow cytometry; at 10 µM; stronger effect = higher value; the pumps come from Candida albicans
[14] = molecular target: ATP-binding cassette sub-family B member 6 (Homo sapiens) (UniProt Q9NP58); experiment: ABCB6 transporter inhibitors, pilot screen, K562-ABCB6 cells, flow cytometry, validation set (AID 588550;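 active = inhibition above the screen-wide mean plus 3 SD, about 51%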;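 also: 0% = DMSO wells and 100% = benzethonium chloride 70 µM positive control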); details: K562-ABCB6 porphyrin accumulation, 1 h, at 10 µM, stronger effect = higher value
ATP-binding cassette sub-family B member 6 (Homo sapiens), sequence (Q9NP58 whole entry, looked up): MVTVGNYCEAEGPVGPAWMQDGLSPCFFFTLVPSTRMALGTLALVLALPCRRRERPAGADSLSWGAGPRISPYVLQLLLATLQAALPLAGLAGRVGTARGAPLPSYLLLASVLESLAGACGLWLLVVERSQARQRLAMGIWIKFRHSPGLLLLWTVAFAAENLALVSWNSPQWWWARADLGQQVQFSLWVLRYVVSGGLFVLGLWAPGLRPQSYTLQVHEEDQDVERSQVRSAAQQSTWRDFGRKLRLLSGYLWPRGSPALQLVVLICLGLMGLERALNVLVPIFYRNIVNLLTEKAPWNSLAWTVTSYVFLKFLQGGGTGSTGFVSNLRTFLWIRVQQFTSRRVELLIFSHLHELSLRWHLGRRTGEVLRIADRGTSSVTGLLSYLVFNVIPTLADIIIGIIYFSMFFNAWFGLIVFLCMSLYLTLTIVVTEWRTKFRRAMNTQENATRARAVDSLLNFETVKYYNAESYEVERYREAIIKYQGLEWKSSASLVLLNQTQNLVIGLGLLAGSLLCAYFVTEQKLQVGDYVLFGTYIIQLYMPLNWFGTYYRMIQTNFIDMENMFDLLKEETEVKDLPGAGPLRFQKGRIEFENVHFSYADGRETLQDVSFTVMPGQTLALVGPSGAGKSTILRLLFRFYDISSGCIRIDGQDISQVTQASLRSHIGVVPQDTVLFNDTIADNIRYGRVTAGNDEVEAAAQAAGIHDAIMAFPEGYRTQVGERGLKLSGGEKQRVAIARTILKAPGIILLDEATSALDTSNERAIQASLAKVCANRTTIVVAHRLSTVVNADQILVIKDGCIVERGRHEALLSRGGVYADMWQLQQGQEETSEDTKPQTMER

[15] = promoters of myeloid differentiation in arrested cells, primary screen, cell-based, GFP/MAC1 double positive, flow cytometry, validation set (AID 588685); details: ER-HoxA9 marrow cells, stronger effect = higher value, normalized: vehicle 0, fulvestrant 100;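 also: compound exposure lasts four days before antibody staining and flow analysis; 0% = DMSO wells and 100% = 5 µM fulvestrant positive control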
[16] = RPL19A-GFP modulators, yeast TOR pathway, confirmation, cell-based, S. cerevisiae, flow cytometry, cherry picks, mother/daughter gates (AID 2270;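 active = GFP response below 50% of the DMSO control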); details: S. cerevisiae RPL19A-GFP strain, 3 h, at 10 µM, stronger effect = lower value, 100 = same GFP as DMSO wells
[17] = LAP4-GFP expression modulators in yeast, confirmation, cell-based, cherry picks, flow cytometry, mother/daughter gates (AID 2271;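 active = GFP response above 150% of the DMSO control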;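 also: ratio of sample to DMSO plate mean so 100% equals DMSO level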); details: S. cerevisiae LAP4-GFP strain, 3 h, at 10 µM, stronger effect = higher value, 100 means same as DMSO control
[18] = modulators of MEP2-GFP levels in yeast, confirmation, S. cerevisiae, flow cytometry GFP, cherry picks (AID 2272;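 active = GFP response above 150% of the DMSO control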;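 also: ratio of well signal to plate DMSO mean so 100% equals DMSO level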); details: S. cerevisiae MEP2-GFP strain, 3 h, at 10 µM, stronger effect = higher value
[19] = AGP1-GFP expression modulators, hit retest, confirmation, cell-based, flow cytometry, S. cerevisiae, cherry picks (AID 2273;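 active = GFP response above 150% of the DMSO level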;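 also: median GFP channel fluorescence over the whole cell population gate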); details: S. cerevisiae AGP1-GFP strain, 3 h, at 10 µM
[20] = modulators of CIT2-GFP expression in yeast, confirmation, S. cerevisiae, GFP fusion, cherry picks, mother/daughter gates (AID 2274;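 active = GFP response above 150% of the DMSO level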); details: S. cerevisiae CIT2-GFP strain, flow cytometry, 3 h, at 10 µM, stronger effect = higher value
[21] = measured here: daughter cell gate
[22] = measured here: mother cell gate

O=C1NCC2=C1C(c1ccccc1)Nc1ccccc1N2 (stereo unspecified)
inactive: percent of DMSO control GFP [1] 94.6% | GFP response vs DMSO [2] 112% | percent response of DMSO control [3] 102% | GFP response vs DMSO [4] 75.9% | vesicle binding response [5] 205% | inhibition [6] 9.37% | superoxide response (% of plate) [7] 100% | aptamer binding inhibition [8] 1% | response [9] -9.09% | inhibition [10] 1.06% | response [11] -0.53% | binding (% of control) [12] 102% | efflux inhibition (fraction of control) [13] 0.16 | inhibition [14] 7% | differentiation response [15] -4.09%
65.6%: double positive events [5]

Cn1cnc2c1c(=O)n(CC(O)CO)c(=O)n2C (stereo unspecified)
62.7%: double positive events [5]
inactive: percent of DMSO control GFP [1] 102% | GFP response vs DMSO [2] 96.2% | percent response of DMSO control [3] 98.9% | GFP response vs DMSO [4] 98.6% | vesicle binding response [5] 59.9% | inhibition [6] 11% | aptamer binding inhibition [8] -1% | response [9] -2.93% | inhibition [10] -6.49% | response [11] -0.43% | binding (% of control) [12] 102% | efflux inhibition (fraction of control) [13] -0.04 | inhibition [14] 9% | differentiation response [15] 43.2%

C[C@]12CCC(=O)C=C1CC[C@@H]1[C@@H]2C(=O)C[C@@]2(C)[C@H]1CC[C@]2(O)C(=O)CO
97.3%: GFP response vs DMSO [16, 21]
61.9%: double positive events [5]
94.6%: GFP response relative to DMSO ([17]; measured here: mother cell gate response)
98.1%: GFP response vs DMSO [16, 22]
99.3%: GFP response relative to DMSO ([17]; measured here: daughter cell gate response)
100%: GFP response, % of DMSO [20, 21]
99.1%: GFP response, % of DMSO [20, 22]
inactive: percent of DMSO control GFP [1] 89.8% | GFP response vs DMSO [2] 125% | percent response of DMSO control [3] 108% | GFP response vs DMSO [4] 88% | GFP response vs DMSO [16] 97% | GFP response relative to DMSO [17] 96.5% | GFP response vs DMSO [18] 102% | GFP response, % of DMSO [19] 104% | GFP response, % of DMSO [20] 99.3% | vesicle binding response [5] 136% | inhibition [6] 14.2% | superoxide response (% of plate) [7] 94.9% | aptamer binding inhibition [8] 4% | response [9] -5.55% | inhibition [10] -9.52% | response [11] 1.03% | binding (% of control) [12] 101% | efflux inhibition (fraction of control) [13] 0.3 | inhibition [14] 14% | differentiation response [15] 14.7%

COC(=O)c1ccc(CC(=O)c2ccc(O)cc2O)o1
active: response [11] 18.1%
inactive: percent of DMSO control GFP [1] 93.5% | GFP response vs DMSO [2] 119% | percent response of DMSO control [3] 91.3% | GFP response vs DMSO [4] 79.8% | vesicle binding response [5] 248% | inhibition [6] -32.3% | superoxide response (% of plate) [7] 93.2% | aptamer binding inhibition [8] 4% | response [9] 7.39% | inhibition [10] 5.21% | binding (% of control) [12] 109% | efflux inhibition (fraction of control) [13] -0.24 | inhibition [14] -45% | differentiation response [15] 4.91%
72.3%: double positive events [5]

Cc1cc(C(C)(C)C)cc(C)c1CC1=NCCN1
inactive: percent of DMSO control GFP [1] 93.7% | GFP response vs DMSO [2] 133% | percent response of DMSO control [3] 96.6% | GFP response vs DMSO [4] 77.6% | vesicle binding response [5] 214% | inhibition [6] 18.1% | superoxide response (% of plate) [7] 104% | aptamer binding inhibition [8] 1% | response [9] -5.36% | inhibition [10] 5.97% | response [11] -7.49% | binding (% of control) [12] 98.5% | efflux inhibition (fraction of control) [13] 0.12 | inhibition [14] 10% | differentiation response [15] 2.46%
62.8%: double positive events [5]

CN(C)CCCN1c2ccccc2CCc2ccc(Cl)cc21
active: efflux inhibition (fraction of control) [13] 0.51
inactive: percent of DMSO control GFP [1] 100% | GFP response vs DMSO [2] 99.7% | percent response of DMSO control [3] 101% | GFP response vs DMSO [4] 98% | inhibition [6] 12.3% | superoxide response (% of plate) [7] 97.5% | aptamer binding inhibition [8] -3% | response [9] 38.7% | inhibition [10] -2% | response [11] -7.85% | binding (% of control) [12] 112% | inhibition [14] 18% | differentiation response [15] -10.4%
65%: double positive events [5]

Cc1ccccc1OCC(O)CN1CCN(C)CC1 (stereo unspecified)
62.9%: double positive events [5]
inactive: percent of DMSO control GFP [1] 97.9% | GFP response vs DMSO [2] 115% | percent response of DMSO control [3] 112% | GFP response vs DMSO [4] 75.9% | vesicle binding response [5] 193% | inhibition [6] 4.52% | superoxide response (% of plate) [7] 107% | aptamer binding inhibition [8] 3% | response [9] -6.23% | inhibition [10] 5.62% | response [11] -0.77% | binding (% of control) [12] 103% | efflux inhibition (fraction of control) [13] 0.27 | inhibition [14] 7% | differentiation response [15] -2.46%

COc1ccc(-c2nc(C)c(C(C)=O)n2O)cc1OC
52.4%: double positive events [5]
inactive: percent of DMSO control GFP [1] 92.6% | GFP response vs DMSO [2] 106% | percent response of DMSO control [3] 114% | GFP response vs DMSO [4] 78.1% | vesicle binding response [5] 110% | inhibition [6] 5.49% | superoxide response (% of plate) [7] 97.4% | aptamer binding inhibition [8] 2% | response [9] -10.4% | inhibition [10] -13.1% | response [11] 1.53% | binding (% of control) [12] 103% | efflux inhibition (fraction of control) [13] 0.01 | inhibition [14] 11% | differentiation response [15] 0%

OC[C@@H](O)[C@@H](O[C@H]1O[C@H](CO)[C@@H](O)[C@H](O)[C@H]1O)[C@H](O)[C@@H](O)CO
65%: double positive events [5]
inactive: percent of DMSO control GFP [1] 102% | GFP response vs DMSO [2] 103% | percent response of DMSO control [3] 88.4% | GFP response vs DMSO [4] 92% | vesicle binding response [5] 208% | aptamer binding inhibition [8] 0% | response [9] -1.29% | inhibition [10] 13.8% | response [11] -1.56% | binding (% of control) [12] 102% | inhibition [14] -1% | differentiation response [15] 20.8%
active: efflux inhibition (fraction of control) [13] 0.8
